Screens as filed in PubChem.
Pf growth 96h: P. falciparum growth inhibition at 96 hours; P. falciparum luciferase reporter growth, 96 h; Potency, µM (titrated, usually from 28.7 µM), without a hit: at the highest dose activity change, negative = inhibition, hits mostly inhibitors; 320,000 compounds, 6.9% hits; AID 504834; note: potency is the fitted concentration of half-maximal effect
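Erythrocytes infected with luciferase-expressing P. falciparum were dispensed at 2% hematocrit and 0.05% parasitemia (final), then incubated with compounds 96 hours at 37 C in 5% CO2. Luminescence after detection reagent addition reported growth.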
Lassa entry inh: blocks Lassa virus binding to or entry into cells | 300,000 compounds, 1.2% hits | Potency, µM (series often up to 37.9 µM), without a hit: at the top dose activity change, negative = inhibition, actives largely listed as inhibitors | Lassa virus pseudotype entry inhibition, cell reporter; calls by dose curve; tested in HEK293 cells; note: potency is the fitted concentration of half-maximal effect; nearly all actives have a fitted effect of over 50% in size
HCV inhibitor: HCV inhibition | Huh7.5.1 HCVcc-Cre infection, luciferase reporter, 44 h | Potency, µM (top dose mostly 41.8 µM), for the others: at the highest dose activity change, negative = inhibition, actives largely listed as inhibitors | 340,000 compounds, 3.4% hits | AID 651820; note: potency is the fitted concentration of half-maximal effect
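A cell-based infection assay in which seeded cells (1,000 per well) receive test compound after 4 h, are inoculated with HCVcc-Cre at approximately 0.5 moi, and are incubated 44 h before luminescence detection.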
HCMV antiviral: blocks human cytomegalovirus replication | HFF cells, HCMV-luciferase reporter, 72 h; active compounds read low | activity change, negative = inhibition, % at 57.5 µM | 410,000 compounds, 4.5% hits | AID 1259415; in the data active = activity change below about -60%; inconclusive = no clear call, values can overlap the other calls; inactive = above about -39%
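Human foreskin fibroblasts infected with luciferase-reporter HCMV at MOI 1 PFU/cell, compounds at two doses. Luciferase measured 72 h post infection; normalized to buffer-only basal and Salinomycin (10uM) controls.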
Marburg entry inh: Marburg virus entry inhibition | Marburg virus pseudotyped entry inhibition, cell reporter | Potency, µM (titrated, usually from 37.8 µM), for inactives: at the top dose activity change, negative = inhibition, actives largely listed as inhibitors | 300,000 compounds, 1.8% hits | AID 540276; calls by dose curve; tested in HEK293 cells; note: potency is the fitted concentration of half-maximal effect
Pf growth 48h: P. falciparum growth inhibition at 48 hours (one generation); AID 504832; P. falciparum luciferase growth in erythrocytes, 48 h; 310,000 compounds, 5.9% hits; Potency, µM (highest dose often 28.7 µM), inactives show at the highest dose activity change, negative = inhibition, most hits filed as inhibitors; note: potency is the fitted concentration of half-maximal effect
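Compounds are pin-transferred into medium, infected erythrocytes (2% hematocrit, 0.1% parasitemia final) are added, and plates sit one parasite generation at 37 C in 5% CO2. Detection reagent is then added and luminescence measured.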
An asterisk follows results filed as active; i = inactive; ? = inconclusive; · = no result given; ! = not confirmed by another sample; [ ] = another dose, or the depositor's remark. Rows were chosen to be rich in hits. Some 14% of all compounds tested hit in one or more screens of this group. Unless noted, calls come from the whole dose curve; as a rule, active = well fitted inhibition curve with a large enough effect; inconclusive = small, poorly fitted or top-dose-only effect, or another doubt; inactive = no such curve, though single readings can be large or run the other way. % is set by controls: 0 for no effect and ±100 for the full control effect.

SMILES | Pf growth 96h | Lassa entry inh | HCV inhibitor | HCMV antiviral | Marburg entry inh | Pf growth 48h
NC(=S)N1OC[C@@H]2COc3ccc4ccccc4c3[C@@H]21 | 0.9% | 5.1% | ? | -67.5* | ? | -7.9%
COCCCNC(=O)c1cc2cc3cc(OC)ccc3nc2o1 | -21.5% | · | -4.8% | 8.4 | 4.7% | 10.4µM*
CC(C)c1ccc2[nH]c(O)c(N=NC(=S)NCCc3ccccc3)c2c1 | 9.28µM* | · | ? | ? | 2.8% | ?
O=C(C(O)c1ccccc1)N1CCN(S(=O)(=O)c2ccc(OC(F)(F)F)cc2)CC1 (centres undefined) | · | · | · | -11.9 | · | ·
CCN1C(=O)[C@@H]2[C@@H](c3ccc(-c4ccc(Cl)c(Cl)c4)c(OC)c3)N3CCC[C@@]3(C(=O)OC)[C@@H]2C1=O | 0.828µM* | · | 10µM* | 100.2 | · | 5.22µM*
CCNC(=S)NNC(=O)c1ccc(S(=O)(=O)NCc2ccco2)cc1 | · | -7.5% | 18.0% | -100.1* | ? | ·
COCC(C)n1c(SCC(=O)Nc2cccnc2Cl)nc2ccccc2c1=O (centres undefined) | · | · | · | -11.1 | · | ·
Cc1ccc(-c2csc3ncn(Cc4ccc(C(=O)O)cc4)c(=O)c23)cc1C | 11.7µM* | · | 4.8% | 15.9 | · | -2.4%
COc1cccc(CN2CCN(Cc3cc(OC)c(OC)c(OC)c3)CC2)c1OC | -3.1% | -11.4%[46.1 µM] | 4.4% | 36.2 | -4.4%[46.1 µM] | 6.6%
Cc1ccc(/C=C/S(=O)(=O)NCc2ccc(F)cc2)cc1 | ? | 25.8%[46.1 µM] | 1.8% | -33.3 | 16.5%[46.1 µM] | 10.4µM*
COc1ccc(OC)c(NC(=O)Cn2nc3c(cc2=O)CCCC3)c1 | · | 10.0%[46.1 µM] | · | 6.2 | ? | ·
Cc1ccccc1NS(=O)(=O)c1cc(OCC(N)=O)c(C)cc1Cl | 10.4µM* | · | 0.4% | -4.9 | · | 55.3%
COc1ccccc1NC(=O)Cn1c(=O)n(Cc2ccccc2)c(=O)c2sc3ccccc3c21 | · | 20.1%[46.1 µM] | · | -15.9 | 1.6%[46.1 µM] | ·
Cc1ccc(NC2CCCN(C(=O)CCc3scnc3C)C2)cc1C (centres undefined) | -28.1% | -4.0% | 8.4% | 0.0 | -16.9% | -27.8%
Cc1cc(C)c(S(=O)(=O)c2ccccc2)c(OC(=O)c2c(F)cccc2F)n1 | 16.2% | -18.5% | 4.6% | -20.4 | -6.0%[46.1 µM] | i
Cc1cccc(NC(=O)c2ccccc2O)c1C | ? | 10.8% | -7.4% | -85.6* | -15.8% | ?
CC(=O)N(c1nc2ccccc2s1)N1C(=O)c2ccccc2C1=O | · | · | · | -4.9 | · | ·
O=C(Nc1cc(C(F)(F)F)ccc1F)C1CCCCC1 | -29.6% | 20.4% | 22.5% | -106.1* | ? | ·
CCc1ccccc1NC(=O)C(=O)NCCc1sc(-c2cccc(C)c2)nc1C | · | -30.0%[46.1 µM] | · | -30.5 | · | ·
O=c1cc(CSc2ccccn2)c2ccccc2[nH]1 | 9.28µM* | 0.0% | 3.7% | -27.9 | -26.9% | 7.3%
O=C(O)c1ccc(NC(=O)c2cccc(S(=O)(=O)Nc3ccc(C(=O)O)cc3)c2)cc1 | 216.1% | · | 12.3% | 14.4 | · | 3.2%
Cc1cccc2c1Sc1ccc(Cl)cc1CC2N1CCNCC1 (centres undefined) | · | · | 12.6µM* | · | · | ·
CCOC(=O)c1cccc(NC(=O)c2nn(-c3ccc(OC)cc3)c(=O)c3c2c2ccccc2n3C)c1 | · | ? | · | 17.6 | -3.2%[46.1 µM] | ·
COCCCNC(=O)C1CCC(CNS(=O)(=O)c2ccc3c(c2)CC(C)N3C(=O)C2CC2)CC1 (centres undefined) | 13.1µM* | 4.3%[46.1 µM] | 5.8% | -22.5 | ? | -4.2%
Cn1c(-c2ccccc2)c(Sc2ccccc2)c2cc(-c3ccc4cc[nH]c4c3)ccc21 | · | · | · | 4.1 | · | ·
SMILES | Pf growth 96h | Lassa entry inh | HCV inhibitor | HCMV antiviral | Marburg entry inh | Pf growth 48h
Cc1ccc(C(=O)N/N=C/c2nc3ccccc3n2C)cc1 | ? | ? | ? | -65.6* | -22.4% | ?
COc1ccc2cc3cc(C(=O)NC(C)C)oc3nc2c1 | 2.94µM* | ? | 2.2% | 136.4 | ? | ·
O=C(CSc1ccccc1)NN1C(=O)c2ccccc2C1=O | 9.28µM* | ? | -4.1% | 19.0 | ? | 1.3%
CCc1nc2c(OCc3ccc(F)c(F)c3)cccn2c1N(C)C(=O)C1CC1 | · | · | · | 3.3 | · | ·
NC(N)=Nc1nc2ccc([N+](=O)[O-])cc2[nH]1 | 4.15µM* | · | 10.8% | -20.4 | · | 8.28µM*
COCCCNC(=O)CSc1nc2ccccc2c(=O)n1CCCN1CCCCC1 | 16.9% | · | 8.2% | -0.4 | · | 22.2%
Cc1cccc(N2N=C(C(=O)Nc3ccc(Cl)c(S(=O)(=O)N4CCOCC4)c3)CCC2=O)c1 | ? | ? | 3.4% | -8.7 | ? | 11.7µM*
Oc1c(Br)cc(C=Nc2ccc3nc(-c4ccccc4)[nH]c3c2)c(O)c1Br | 16.8% | -27.3%[46.1 µM] | -17.3% | 86.5 | ? | ?
O=C(Cn1cc(S(=O)(=O)Cc2cccc(Cl)c2)c2ccccc21)Nc1ccccc1C(F)(F)F | · | -0.3%[46.1 µM] | · | ? | · | ·
Cc1cc(C)c(S(=O)(=O)c2ccc(Cl)cc2C)c(Cl)n1 | 33.4% | -5.5% | ? | -20.3 | -3.9%[46.1 µM] | -14.0%
CN(C)S(=O)(=O)c1cccc(NC(=O)c2ccc(N3CCCC3=O)cc2)c1 | · | · | 22.4µM* | 9.1 | · | ·
O=C1[C@@H]2CSC(c3ccc(Cl)cc3)N2C(=O)N1c1ccccc1 (some centres undefined) | · | -1.9%[46.1 µM] | · | -4.2 | 0.4%[46.1 µM] | ·
CCOC(=O)c1c(NC(=O)CSc2ncccn2)sc2c1CC(C)(C)NC2(C)C | 9.28µM* | -1.9%[46.1 µM] | -18.4% | -8.6 | ? | 14.7µM*
COc1ccc(C2=Nn3c(nnc3-c3ccco3)SC2)cc1OC | ? | -17.4% | -20.6% | 88.2 | -25.8% | ?
COc1ccc(C2=NS(=O)(=O)N(C)C(C(=O)N3CCc4ccccc4C3)=C2)cc1OC | 52.0% | · | 10µM* | -27.9 | · | ?
COC(=O)C1=C(C)N(Cc2ccccc2)C(=O)NC1c1ccco1 (centres undefined) | · | · | · | · | 12.6%[14.2 µM] | ·
CCOC(=O)C1CCN(C(=O)CSc2cc(=O)n(CC)c3ccccc23)CC1 | 0.0033µM* | -22.2%[14.3 µM] | 11.2µM* | 5.8 | 0.5% | -28.3%
COCCCNC(=S)Nc1cc2oc3ccccc3c2cc1OC | ? | -14.1%[46.1 µM] | 8.91µM* | 3.8 | ? | ?
O=C(NCC(c1ccc(F)cc1)N1CCOCC1)c1nn(-c2ccccc2)c(=O)c2ccccc12 (centres undefined) | ? | · | ? | 39.2 | · | 9.28µM*
Fc1ccc(CN2CCN(c3ncnc4scc(-c5ccc(F)cc5)c34)CC2)cc1 | ? | · | -24.8% | -86.4* | · | ·
O=C(CCC1CCCN(C(=O)c2cncs2)C1)NCc1ccc(F)c(F)c1 (centres undefined) | 8.28µM* | 8.3% | 19.2% | 10.0 | 7.8%[46.1 µM] | 46.0%
CCN(CC)S(=O)(=O)c1ccc(NC(=S)NC(=O)C2CCC2)cc1 | -11.1% | -4.5%[46.1 µM] | -3.6% | -11.9 | ? | -11.9%
C/C(=N\NC(=S)NC1CCCCC1)c1cccs1 | ? | -14.2% | ? | -39.5 | ? | ?
